Measured values from PubChem BioAssay AID1159580 (chemical genetic matrix, 2015).
The whole screen tested about 5,500 compounds, of which about 2,000 (36%) were called active. Not shown: some 18% with an inconclusive outcome. No stated cut-off is given here; in the data, active means normalized growth mostly below about 0.91 (no sharp cut-off); inconclusive means no clear call, values can overlap the other calls; inactive means mostly above about 0.92. The list shows a part of the results.

Assay: chemical genetic growth profiling, strain panel (AID 1159580);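 further: tested at 20 µM; growth read once vehicle control cultures reached saturation at 30 °C; 1 = growth at the plate median or of vehicle wells; lower values mean less growth of the strain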
Conditions: S. cerevisiae deletion strains, growth OD

Measured: normalized growth

CC(C)C(C)/C=C/C(C)[C@H]1CCC2C3=CCC4CC(=O)CC[C@]4(C)C3CC[C@@]21C (some centres not stated)
inactive: locus YAL013W, strain DEP1, hits give low values 1.04 | locus YAL021C, strain ccr4, hits give low values 0.999 | locus YAL026C, strain drs2, hits give low values 1 | locus YAL030W, strain snc1, hits give low values 1 | locus YBL061C, strain skt5, hits give low values 1 | locus YBR009C, strain hhf1, hits give low values 0.981 | locus YBR021W, strain FUR4, hits give low values 1 | locus YBR023C, strain chs3, hits give low values 0.995 | locus YBR171W, strain sec66, hits give low values 0.986 | locus YBR229C, strain ROT2, hits give low values 1.02 | locus YBR231C, strain swc5, hits give low values 1.03 | locus YBR279W, strain paf1, hits give low values 1 | locus YCL011C, strain gbp2, hits give low values 1.01 | locus YCL016C, strain dcc1, hits give low values 1.01 | locus YCL029C, strain bik1, hits give low values 1.02 | locus YCL061C, strain MRC1, hits give low values 1.01 | locus YCL069W, strain vba3, hits give low values 0.996 | locus YCR088W, strain abp1, hits give low values 1 | locus YDL005C, strain med2, hits give low values 1 | locus YDL035C, strain GPR1, hits give low values 0.992 | locus YDL040C, strain nat1, hits give low values 1 | locus YDL074C, strain BRE1, hits give low values 1 | locus YDL101C, strain DUN1, hits give low values 1.01 | locus YDL185W, strain tfp1, hits give low values 1.01 | locus YDL192W, strain arf1, hits give low values 0.996 | locus YDR001C, strain nth1, hits give low values 1 | locus YDR069C, strain doa4, hits give low values 0.997 | locus YDR101C, strain arx1, hits give low values 1.03 | locus YDR137W, strain rgp1, hits give low values 0.927 | locus YDR150W, strain NUM1, hits give low values 1.02 | locus YDR159W, strain sac3, hits give low values 1 | locus YDR162C, strain NBP2, hits give low values 0.97 | locus YDR195W, strain ref2 0.928 | locus YDR297W, strain sur2, hits give low values 1 | locus YDR318W, strain mcm21, hits give low values 1.01 | locus YDR334W, strain swr1, hits give low values 1 | locus YDR335W, strain msn5, hits give low values 1.01 | locus YDR388W, hits give low values 1.01 | locus YDR392W, strain spt3, hits give low values 0.941 | locus YDR502C, strain sam2, hits give low values 0.999 | locus YEL003W, strain gim4, hits give low values 1.01 | locus YEL037C, strain rad23, hits give low values 1 | locus YEL061C, strain CIN8 (second series), hits give low values 1.01 | locus YEL061C, strain CIN8, hits give low values 1.01 | locus YER015W, strain faa2, hits give low values 1 | locus YER016W, strain bim1, hits give low values 1 | locus YER110C, hits give low values 1.01 | locus YER111C, strain swi4, hits give low values 1 | locus YER155C, strain BEM2 (second series), hits give low values 0.984 | locus YER155C, strain BEM2, hits give low values 1.03 | locus YER167W, strain BCK2, hits give low values 1.03 | locus YFR010W, strain ubp6, hits give low values 1.01 | locus YGL078C, strain dbp3, hits give low values 0.98 | locus YGL086W, strain mad1, hits give low values 1 | locus YGL167C, strain pmr1, hits give low values 0.995 | locus YGL173C, strain kem1, hits give low values 0.995 | locus YGL227W, strain vid30, hits give low values 1 | locus YGL240W, strain doc1, hits give low values 0.999 | locus YGL248W, strain PDE1, hits give low values 1.01 | locus YGL253W, strain hxk2, hits give low values 1.01 | locus YGR078C, strain PAC10, hits give low values 1.01 | locus YGR135W, strain pre9, hits give low values 1 | locus YGR252W, strain gcn5, hits give low values 0.985 | locus YHR013C, strain ard1, hits give low values 0.968 | locus YHR027C, strain rpn1, hits give low values 1.01 | locus YHR030C, strain SLT2, hits give low values 1.03 | locus YHR079C, strain IRE1 (second series), hits give low values 1.01 | locus YHR094C, strain hxt1, hits give low values 1.02 | locus YHR129C, strain ARP1, hits give low values 1.02 | locus YHR142W, strain chs7, hits give low values 1 | locus YHR200W, strain rpn10, hits give low values 1.01 | locus YIL066C, strain RNR3, hits give low values 1.01 | locus YIL073C, strain SPO22, hits give low values 1.02 | locus YIL125W, strain kgd1, hits give low values 1.01 | locus YIR030C, strain dcg1, hits give low values 1.02 | locus YJL092W, strain hpr5, hits give low values 1.01 | locus YJL095W, strain BCK1 (second series), hits give low values 1.01 | locus YJL095W, strain BCK1, hits give low values 1.02 | locus YJL115W, strain asf1, hits give low values 0.99 | locus YJL129C, strain trk1, hits give low values 0.998 | locus YJL134W, strain LCB3, hits give low values 1.02 | locus YJL154C, strain vps35, hits give low values 1.01 | locus YJL164C, strain tpk1, hits give low values 0.998 | locus YJL166W, strain qcr8, hits give low values 1.01 | locus YJL168C, strain set2, hits give low values 1 | locus YJL187C, strain SWE1 (second series), hits give low values 1.01 | locus YJL187C, strain SWE1, hits give low values 1 | locus YJR043C, strain POL32, hits give low values 1.02 | locus YJR075W, strain HOC1, hits give low values 1.03 | locus YKL009W, strain mrt4, hits give low values 0.95 | locus YKL068W, hits give low values 1.01 | locus YKL085W, strain MDH1 (second series), hits give low values 1.02 | locus YKL085W, strain MDH1, hits give low values 1.02 | locus YKL160W, strain elf1, hits give low values 1.01 | locus YKR001C, strain vps1, hits give low values 1.01 | locus YKR026C, strain gcn3, hits give low values 0.971 | locus YKR091W, strain srl3, hits give low values 1.01 | locus YLL001W, strain dnm1, hits give low values 0.997 | locus YLL026W, hits give low values 1 | locus YLL041C, strain sdh2, hits give low values 1 | locus YLR027C, strain aat2, hits give low values 1.01 | locus YLR039C, strain RIC1, hits give low values 0.968 | locus YLR058C, strain SHM2, hits give low values 1.02 | locus YLR102C, strain apc9, hits give low values 1.01 | locus YLR221C, strain rsa3, hits give low values 1.01 | locus YLR258W, strain gsy2, hits give low values 1 | locus YLR262C, strain YPT6 (second series), hits give low values 0.895 | locus YLR262C, strain YPT6, hits give low values 0.952 | locus YLR268W, strain sec22, hits give low values 1 | locus YLR320W, strain mms22, hits give low values 0.965 | locus YLR330W, strain CHS5, hits give low values 1.03 | locus YLR342W, strain FKS1 (second series), hits give low values 1.03 | locus YLR342W, strain FKS1, hits give low values 1 | locus YLR357W, strain rsc2, hits give low values 0.978 | locus YLR370C, strain arc18, hits give low values 0.998 | locus YLR371W, strain rom2, hits give low values 1.01 | locus YLR384C, strain iki3, hits give low values 0.997 | locus YLR418C, strain cdc73, hits give low values 1.03 | locus YML016C, strain PPZ1, hits give low values 1.02 | locus YML032C, strain rad52, hits give low values 1 | locus YML120C, strain ndi1, hits give low values 1.01 | locus YML124C, strain tub3, hits give low values 1.02 | locus YMR058W, strain fet3, hits give low values 1.01 | locus YMR078C, strain ctf18, hits give low values 1.02 | locus YMR125W, strain sto1, hits give low values 1.01 | locus YMR129W, hits give low values 0.999 | locus YMR205C, strain PFK2, hits give low values 0.976 | locus YMR223W, strain ubp8, hits give low values 0.986 | locus YMR231W, strain pep5, hits give low values 0.999 | locus YMR307W, strain GAS1, hits give low values 1.2 | locus YNL067W, strain RPL9B, hits give low values 1.02 | locus YNL071W, strain lat1, hits give low values 1.01 | locus YNL209W, strain ssb2, hits give low values 1.01 | locus YNL233W, strain BNI4, hits give low values 1.03 | locus YNL248C, strain rpa49, hits give low values 0.995 | locus YNL250W, strain rad50, hits give low values 1.01 | locus YNL271C, strain bni1, hits give low values 1 | locus YNL298W, strain CLA4, hits give low values 0.991 | locus YNL307C, strain MCK1, hits give low values 1.02 | locus YNL322C, strain KRE1 (second series), hits give low values 0.996 | locus YNR049C, strain mso1, hits give low values 1 | locus YNR052C, strain pop2, hits give low values 0.971 | locus YOL012C, strain htz1 1.52 | locus YOL147C, strain pex11, hits give low values 1.01 | locus YOR001W, strain rrp6, hits give low values 1 | locus YOR061W, strain CKA2, hits give low values 1.02 | locus YOR069W, strain VPS5, hits give low values 1.02 | locus YOR070C, strain gyp1, hits give low values 1 | locus YOR080W, strain dia2, hits give low values 1 | locus YOR083W, strain WHI5, hits give low values 1.01 | locus YOR106W, strain vam3, hits give low values 0.995 | locus YOR136W, strain idh2, hits give low values 1 | locus YOR144C, strain elg1, hits give low values 1.01 | locus YOR184W, strain ser1, hits give low values 1 | locus YOR265W, strain rbl2, hits give low values 0.999 | locus YOR270C, strain vph1, hits give low values 1.04 | locus YOR290C, strain snf2, hits give low values 0.936 | locus YOR316C, strain cot1, hits give low values 1.01 | locus YPL051W, strain arl3, hits give low values 1.03 | locus YPL078C, strain atp4, hits give low values 1 | locus YPL106C, strain sse1, hits give low values 1.01 | locus YPL240C, strain hsp82, hits give low values 0.998 | locus YPR119W, strain clb2, hits give low values 1.02 | locus YPR141C, strain kar3, hits give low values 1.01 | locus YPR163C, strain tif3, hits give low values 1.01 | locus YPR167C, strain met16, hits give low values 1.01 | strain wtn01, hits give low values 0.991
